In the library only some 1.8% were active in any assay of this set; here they are far more common.
PGK inhibitor – blocks T. brucei phosphoglycerate kinase | Potency, µM (doses to about 57.5 µM), usual class: inhibitors | P07378 | 0.043% of 380,000 active | PGK/GAPDH coupled, Kinase-Glo luminescence, 60 min; further: nearly all actives have a fitted effect of over 60% in size
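Luminescent ATP detection (Kinase-Glo Plus) follows a 60-minute room-temperature incubation, with wells lacking PGK as controls. Buffer: 100 mM TEA (pH 7.6), 5 mM MgCl2, 0.01% Tween-20. Coupling enzyme GAPDH (100 nM final) supplies unstable 1,3-BPG in-well.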
GLP-1R inv ag – inverse agonists of human GLP-1 receptor | P43220 | HEK293 GLP-1R CRE-luciferase, luminescence, 24 h; GLP-1R form is constitutively active | Potency, µM (titrated, usually from 38.3 µM), usual class: inhibitors | 1.6% of 410,000 active | AID 624417; further: nearly all actives have a fitted effect of over 55% in size
Target sequence (P43220 whole entry, looked up): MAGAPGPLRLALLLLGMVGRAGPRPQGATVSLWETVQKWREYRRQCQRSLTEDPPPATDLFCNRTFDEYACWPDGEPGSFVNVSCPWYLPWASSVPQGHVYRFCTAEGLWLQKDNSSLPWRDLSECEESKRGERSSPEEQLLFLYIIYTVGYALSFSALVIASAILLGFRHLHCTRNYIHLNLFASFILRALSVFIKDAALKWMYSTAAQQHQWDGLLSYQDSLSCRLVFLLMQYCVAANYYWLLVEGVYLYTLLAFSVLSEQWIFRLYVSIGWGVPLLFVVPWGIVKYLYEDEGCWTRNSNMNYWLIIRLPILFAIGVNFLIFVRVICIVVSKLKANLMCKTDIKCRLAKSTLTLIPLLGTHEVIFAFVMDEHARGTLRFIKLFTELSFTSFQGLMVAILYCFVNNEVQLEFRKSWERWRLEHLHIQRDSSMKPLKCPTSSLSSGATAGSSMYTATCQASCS
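Seeding at 200 cells/uL, 12 h culture, 24 hr compound treatment, then luciferase reagent and a luminescence read; cells are HEK293 stably expressing a constitutively active GLP-1R plus cAMP-responsive luciferase.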
GLP1R cytotox – cytotoxicity counter-screen for GLP-1 receptor inverse agonists | HEK293 cAMP-luciferase reporter cells, luminescence, 24 h | Potency, µM (highest dose often 38.3 µM), hits mostly inhibitors | 0.13% of 410,000 active;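 further: loss of luciferase light is scored as toxicity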
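1536-well qHTS counterscreen of the MLSMR; 200 cells/uL, 12 h pre-incubation, 23 nL cpd, 24 h at 37 deg C 5% CO2, luciferase detection reagent, 12 min RT, luminescence. Inhibition = undesired.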
Pin1 inh – blocks the human prolyl isomerase Pin1; Q13526; Pin1 FP peptide displacement, HiFluor488, 10 min; Potency, µM (highest dose often 115 µM), actives largely listed as inhibitors; 0.009% of 390,000 active; AID 504891; active means well fitted inhibition curve with a large enough effect in the polarisation, with a control signal flat, not every such curve was filed as active; inconclusive means small, poorly fitted or top-dose-only effect, or effect the other way, or a change in a side signal; inactive means no such curve, though single readings can be large or run the other way; the % refers to the polarisation
Target sequence (Q13526 whole entry, looked up): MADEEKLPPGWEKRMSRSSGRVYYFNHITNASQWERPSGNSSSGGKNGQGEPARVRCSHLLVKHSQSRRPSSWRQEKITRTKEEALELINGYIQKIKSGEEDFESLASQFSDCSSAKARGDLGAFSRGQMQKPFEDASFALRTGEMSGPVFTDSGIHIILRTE
Tb PFK inh – T. brucei PFK enzyme inhibition | T. brucei PFK, ADP-Glo luminescence | Potency, µM (doses to about 57.5 µM), usual class: inhibitors | 0.17% of 330,000 active | AID 485367; further: nearly all actives have a fitted effect of over 60% in size
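Activity is normalized to no-enzyme wells (full inhibition) and 1.25 nM enzyme wells (no inhibition). Reaction: 0.5 mM F6P, 0.1 mM ATP, 45 min RT, ADP-Glo luminescence; concentration-response curves fitted and classed by quality.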
GLP-1R agonist – GLP-1 receptor (human) agonism; 0.007% of 380,000 active; HEK293 GLP-1R CRE-luciferase, luminescence, 4-6 h; cells express a hypersensitive GLP-1R form; P43220; Potency, µM (top dose mostly 45.6 µM), actives largely listed as activators
A number is an active result; n = inactive; u = inconclusive; x = no result shown; [ ] = remark or other dose. Unless noted, the call rests on the fitted dose curve; in most records, active means well fitted curve in the direction sought with a large enough effect; inconclusive means small, poorly fitted or top-dose-only effect, or another doubt; inactive means no such curve, though single readings can be large; an effect the other way counts as inactive or inconclusive.

SMILES	PGK inhibitor	GLP-1R inv ag	GLP1R cytotox	Pin1 inh	Tb PFK inh	GLP-1R agonist
O=C(Nc1cccc(Cl)c1)Nc1cc(S(=O)(=O)N2CCCCC2)ccc1Cl	n	2.82µM	n	n	n	n
Nc1c(Br)cc(Br)c2cccnc12	x	x	x	n	x	x
CCCCC[C@H](C)N1C[C@@H](COCc2ccccc2)Oc2cc(N3CC[C@@H](O)C3)ccc2S1(=O)=O	x	10µM	u	x	x	n
Oc1ccc(CCc2ccccc2F)c2cccnc12	x	x	x	n	x	x
Cc1cc2oc(=O)cc(-c3cc4ccccc4o3)c2cc1O	n	n	n	u	n	n
Cc1c(/C=N/NC(=O)CNc2ccccc2)c2ccccn2c1C(=O)c1ccc(Cl)cc1	n	5.6µM	n	n	n	n
O=C(/C=C/c1cccs1)Nc1nccs1	n	n	n	n	n	n
CCCCNC(=O)c1cccc2c(=O)c(C)c(-c3ccccc3)oc12	n	n	n	n	n	n
Oc1cccc(Nc2nc(N3CCOCC3)nc(N3CCOCC3)n2)c1	n	u	n	n	n	n
Cc1ccc2c(CC(=O)Nc3ccc(S(=O)(=O)N4CCCCC4)cc3)coc2c1	n	u	n	n	x	x
Cc1ccc(Cn2nnnc2CN2CCC(c3nc4ccc(Cl)cc4[nH]3)CC2)cc1	n	11µM	n	n	n	n
COc1cccc(CNC(C)(C)CO)c1OCc1ccc(Cl)cc1	n	11.2µM	n	n	n	n
CC(C)CCCCCCNC(=S)Nc1ccc(S(=O)(=O)N2CCOCC2)cc1	n	3.5µM	u	n	n	n
Cc1cccc(OCc2nc(-c3ccccn3)n[nH]2)c1	n	u	u	n	x	n
CC(Oc1cccc(Cl)c1)C(=O)Nc1nc(-c2ccccn2)cs1 (stereo not given)	n	5.01µM	u	n	n	n
CCC(=O)NC(=S)Nc1cccc(Cl)c1N1CCCC1	n	5.6µM	u	n	n	n
COc1ccc(Oc2c(C=O)c3ccccc3n2C)cc1	n	10µM	n	n	n	n
Cc1oc2c(c1C(=O)Nc1ccccc1Br)C1=NCCN1C=N2	n	u	u	n	x	x
Cc1ccccc1Nc1nc(NCc2ccco2)c2ccccc2n1	n	4µM	u	n	n	n
N#Cc1cccc(NS(=O)(=O)c2ccc3c(c2)CCC(=O)N3)c1	x	x	x	n	x	x
CCOC(=O)c1sc2nc(CC(=O)OC)nc(NCCN3CCOCC3)c2c1C	n	n	n	n	n	n
Clc1ccccc1Cn1nc(-c2ccccc2)nc1-c1ccccc1	n	u	n	n	n	n
Cc1ccc(NC(=O)C2CCCN(S(=O)(=O)c3cccc4cccnc34)C2)cc1Cl (stereo not given)	n	10µM	n	n	x	x
COc1ccc(C(CNC(=O)C(C)(C)Oc2ccc(Cl)cc2)N2CCCCC2)cc1 (stereo not given)	n	u	u	n	n	n
CC(=O)N(CCCN(C)C)CCC(C)CCC=C(C)C (stereo not given)	n	3.98µM	n	n	n	n
SMILES	PGK inhibitor	GLP-1R inv ag	GLP1R cytotox	Pin1 inh	Tb PFK inh	GLP-1R agonist
COC(=O)c1ccc(C23CC4(C2)[C@H](CN(Cc2cccnc2)[C@@H]4c2ccccc2)C3c2ccccc2)cc1 (stereo not given in full)	n	8.91µM	n	n	n	n
Cc1cc(C)n(CC(O)Cn2c3ccc(Br)cc3c3cc(Br)ccc32)c(=O)n1 (stereo not given)	n[11.5 µM]	11.2µM	n	n	n	n
CCCN(C(=O)CCc1nc(-c2ccccc2F)no1)c1ccc(CC)cc1	n	u	n	u	x	x
COc1ccc(C(=O)Nc2nc(-c3nnn(-c4ccc(F)cc4F)c3C)ns2)cc1	n	u	u	n	x	x
COc1cccc(C#Cc2c(C=O)n(C)c3ccccc23)c1	n	10µM	n	n	n	n
COc1ccc(C(CNC(=O)c2ccc(OCc3ccccc3)cc2)N2CCOCC2)cc1 (stereo not given)	n	u	n	n	n	n
CC(/C=C/c1ccccc1)=N\NC(=S)NC(C)C	n	u	u	n	n	n
O=C(NC1CCCCC1)C(c1cccnc1)N(C(=O)CCl)c1ccc(F)cc1 (stereo not given)	n	u	u	n	n	n
O=C(NC(=S)Nc1cccc(Cl)c1N1CCCCC1)c1ccc2c(c1)OCCO2	n	u	n	n	n	n
CC1=CC(C)(C)N(C(=O)c2ccccc2)c2ccc(C)cc21	n	u	n	n	n	n
CCCOCc1ccc(O)c2ncccc12	n	u	n	n	n	n
COc1c(C)cc(Br)cc1C(=O)Nc1ccc(Cc2ccncc2)cc1	n	10µM	n	n	n	n
O=S(=O)(c1ccc2c(c1)OCCO2)N1CCN(S(=O)(=O)c2ccccc2OC(F)(F)F)CC1	x	x	x	n	x	x
O=C(Nc1cccc2c1CCCC2)c1cc([N+](=O)[O-])ccc1Cl	n	3.2µM	u	n	n	n
COc1ccccc1CNC(=O)C1(NC(=O)Nc2ccc(C)cc2)CCCCC1	n	8.91µM	n	n	n	n
COC(=O)c1cc(Cl)cc2c(C)c(C3(O)CCCCC3)[nH]c12	n	7.1µM	n	u	n	n
Cc1ccc(C)c(C(Nc2ccccc2)c2ccc3ccc(C)nc3c2O)c1 (stereo not given)	x	5.62µM	n	x	x	x
COc1ccc(C(C(=O)NC2CCCCC2)N(C(=O)CCl)c2cccc(Cl)c2)cc1 (stereo not given)	n	2.82µM	n	n	n	n
C=CCc1ccccc1OCC(O)CN1CCN(c2ccccc2OC)CC1 (stereo not given)	n	u	n	n	n	n
CCN1CCN(S(=O)(=O)c2ccc(Cl)c(C(=O)Nc3ccccc3N3CCCC3)c2)CC1	n	u	n	n	n	n
COc1ccc(CN(C)C(c2ccccc2)c2nnnn2-c2ccccc2C)c(OC)c1C (stereo not given)	n	10µM	n	n	n	n
COc1ccc([N+](=O)[O-])cc1NC(=S)NC(NC(C)=O)C(Cl)(Cl)Cl (stereo not given)	n	u	n	n	n	n
COc1ccccc1/C=C/C1(C(=O)NC2CCCC2)CC(=O)N1c1ccccc1 (stereo not given)	n	3.2µM	n	n	n	n
CCOC(=O)N1CCN(Cc2ccc(O)c3ncccc23)CC1	n	5µM	n	n	n	n
Cc1ccccc1NC(=O)CSc1nc(-c2ccccc2)cn1-c1ccccc1F	n	u	n	n	x	x
COc1ccc(NC(=O)Nc2cc3oc4ccccc4c3cc2OC)cc1	n	u	n	n	n	n
O=C1/C(=C/c2ccccc2)SC(=S)N1CCCC(=O)N1CCCCC1CCO (stereo not given)	n	5µM	n	n	n	n
O=[N+]([O-])c1cnc(Sc2ccncn2)c([N+](=O)[O-])c1	n	n	u	x	x	n
